This is an account of results in ChEMBL document CHEMBL2218924, “A broad activity screen in support of a chemogenomic map for kinase signalling research and drug discovery” (Biochem J, 2013).

The target of experiment [1] is PAS domain-containing serine/threonine-protein kinase (Homo sapiens) (UniProt Q96RG2). Conditions: at 1 µM.
In experiment [2] the target is Serine/threonine-protein kinase PAK 5 (Homo sapiens) (UniProt Q9P286). Conditions: at 1 µM.
For experiment [3] the target is unchanged. The note with it: at 10 µM.
In experiment [4] the target is Serine/threonine-protein kinase PAK 6 (Homo sapiens) (UniProt Q9NQU5). The note with it: at 1 µM.
Sequence of Serine/threonine-protein kinase PAK 6 (Homo sapiens) (Q9NQU5 whole entry, looked up): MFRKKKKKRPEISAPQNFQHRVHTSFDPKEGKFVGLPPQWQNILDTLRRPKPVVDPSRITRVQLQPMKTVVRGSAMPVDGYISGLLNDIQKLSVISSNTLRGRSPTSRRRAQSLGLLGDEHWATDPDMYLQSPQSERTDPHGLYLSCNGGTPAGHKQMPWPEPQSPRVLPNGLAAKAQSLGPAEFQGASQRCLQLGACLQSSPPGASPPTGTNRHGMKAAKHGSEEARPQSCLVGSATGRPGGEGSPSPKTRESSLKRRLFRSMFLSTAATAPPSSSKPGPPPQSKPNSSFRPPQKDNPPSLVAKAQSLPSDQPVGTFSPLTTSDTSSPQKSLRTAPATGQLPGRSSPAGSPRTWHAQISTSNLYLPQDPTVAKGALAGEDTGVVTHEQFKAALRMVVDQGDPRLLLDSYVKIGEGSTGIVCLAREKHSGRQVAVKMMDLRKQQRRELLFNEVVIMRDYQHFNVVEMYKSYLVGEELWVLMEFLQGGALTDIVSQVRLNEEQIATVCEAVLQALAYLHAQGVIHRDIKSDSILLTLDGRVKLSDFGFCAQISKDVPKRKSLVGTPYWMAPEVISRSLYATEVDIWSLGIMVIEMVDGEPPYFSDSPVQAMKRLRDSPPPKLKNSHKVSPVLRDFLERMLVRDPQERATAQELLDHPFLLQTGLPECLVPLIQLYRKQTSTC
For experiment [5] the target is unchanged. Conditions: at 10 µM.
The target in experiment [6] is PAS domain-containing serine/threonine-protein kinase (Homo sapiens) (UniProt Q96RG2). Conditions: at 10 µM.
The target of experiment [7] is Activated CDC42 kinase 1 (Homo sapiens) (UniProt Q07912). Conditions: at 1 µM.
Experiment [8] shares this target. The note with it: at 10 µM.
Experiment [9] concerns the target ALK tyrosine kinase receptor (Homo sapiens) (UniProt Q9UM73). Conditions: at 1 µM.
Experiment [10] shares this target. Conditions: at 10 µM.

Sequence of Serine/threonine-protein kinase PAK 5 (Homo sapiens) (Q9P286 whole entry, looked up): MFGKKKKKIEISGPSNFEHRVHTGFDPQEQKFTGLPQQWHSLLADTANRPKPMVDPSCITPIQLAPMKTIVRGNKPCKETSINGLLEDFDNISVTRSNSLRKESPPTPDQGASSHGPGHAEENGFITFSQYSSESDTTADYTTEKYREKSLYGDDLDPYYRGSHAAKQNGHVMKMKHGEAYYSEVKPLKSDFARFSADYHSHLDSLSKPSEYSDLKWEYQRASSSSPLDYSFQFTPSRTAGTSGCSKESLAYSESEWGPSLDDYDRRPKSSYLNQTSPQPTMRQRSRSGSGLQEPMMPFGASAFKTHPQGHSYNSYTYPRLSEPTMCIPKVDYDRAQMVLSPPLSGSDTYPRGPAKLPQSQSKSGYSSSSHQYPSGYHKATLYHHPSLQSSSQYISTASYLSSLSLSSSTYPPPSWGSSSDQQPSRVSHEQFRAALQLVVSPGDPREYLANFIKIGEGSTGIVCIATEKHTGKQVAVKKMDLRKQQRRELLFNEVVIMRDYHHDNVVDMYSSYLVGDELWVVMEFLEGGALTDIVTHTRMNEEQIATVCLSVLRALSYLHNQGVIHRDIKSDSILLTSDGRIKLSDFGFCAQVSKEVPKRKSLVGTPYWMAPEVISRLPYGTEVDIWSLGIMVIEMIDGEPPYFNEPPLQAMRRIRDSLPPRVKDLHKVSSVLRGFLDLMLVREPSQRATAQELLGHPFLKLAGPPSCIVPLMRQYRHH
Sequence of PAS domain-containing serine/threonine-protein kinase (Homo sapiens) (Q96RG2 whole entry, the tested form may be a part): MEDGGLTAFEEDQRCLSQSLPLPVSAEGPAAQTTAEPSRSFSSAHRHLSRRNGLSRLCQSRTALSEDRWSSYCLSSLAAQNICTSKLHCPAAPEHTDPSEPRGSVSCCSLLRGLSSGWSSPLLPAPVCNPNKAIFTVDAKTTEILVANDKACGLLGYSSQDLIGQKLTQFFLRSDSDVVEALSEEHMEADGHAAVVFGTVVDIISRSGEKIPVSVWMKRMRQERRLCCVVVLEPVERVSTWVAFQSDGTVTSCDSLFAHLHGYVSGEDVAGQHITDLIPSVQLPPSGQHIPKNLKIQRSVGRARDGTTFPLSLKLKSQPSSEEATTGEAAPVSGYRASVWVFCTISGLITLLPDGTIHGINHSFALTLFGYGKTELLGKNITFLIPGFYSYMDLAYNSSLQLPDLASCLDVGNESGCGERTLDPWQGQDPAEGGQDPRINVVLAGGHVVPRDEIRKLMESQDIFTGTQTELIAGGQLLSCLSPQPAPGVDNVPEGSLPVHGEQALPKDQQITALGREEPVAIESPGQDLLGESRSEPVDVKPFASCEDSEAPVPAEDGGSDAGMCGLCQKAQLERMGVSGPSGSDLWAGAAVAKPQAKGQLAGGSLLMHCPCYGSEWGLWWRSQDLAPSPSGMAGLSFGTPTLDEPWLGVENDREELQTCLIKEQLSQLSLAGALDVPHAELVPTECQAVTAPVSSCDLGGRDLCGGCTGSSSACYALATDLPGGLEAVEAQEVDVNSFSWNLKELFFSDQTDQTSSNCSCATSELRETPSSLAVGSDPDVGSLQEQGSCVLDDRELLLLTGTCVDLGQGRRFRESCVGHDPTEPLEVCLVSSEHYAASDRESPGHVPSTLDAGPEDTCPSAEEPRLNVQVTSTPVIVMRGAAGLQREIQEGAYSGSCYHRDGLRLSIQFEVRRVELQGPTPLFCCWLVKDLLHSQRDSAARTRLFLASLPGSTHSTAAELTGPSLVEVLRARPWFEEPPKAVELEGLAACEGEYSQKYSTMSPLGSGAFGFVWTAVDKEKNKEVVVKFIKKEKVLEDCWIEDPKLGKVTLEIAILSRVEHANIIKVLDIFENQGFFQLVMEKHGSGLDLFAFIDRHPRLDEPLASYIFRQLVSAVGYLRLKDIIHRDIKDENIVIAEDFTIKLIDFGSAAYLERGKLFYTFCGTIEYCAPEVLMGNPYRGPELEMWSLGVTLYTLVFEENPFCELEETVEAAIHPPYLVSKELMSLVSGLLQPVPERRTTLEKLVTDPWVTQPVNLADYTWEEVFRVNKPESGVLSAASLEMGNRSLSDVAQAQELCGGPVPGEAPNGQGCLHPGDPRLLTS
Sequence of ALK tyrosine kinase receptor (Homo sapiens) (Q9UM73 19-1620 limits assumed): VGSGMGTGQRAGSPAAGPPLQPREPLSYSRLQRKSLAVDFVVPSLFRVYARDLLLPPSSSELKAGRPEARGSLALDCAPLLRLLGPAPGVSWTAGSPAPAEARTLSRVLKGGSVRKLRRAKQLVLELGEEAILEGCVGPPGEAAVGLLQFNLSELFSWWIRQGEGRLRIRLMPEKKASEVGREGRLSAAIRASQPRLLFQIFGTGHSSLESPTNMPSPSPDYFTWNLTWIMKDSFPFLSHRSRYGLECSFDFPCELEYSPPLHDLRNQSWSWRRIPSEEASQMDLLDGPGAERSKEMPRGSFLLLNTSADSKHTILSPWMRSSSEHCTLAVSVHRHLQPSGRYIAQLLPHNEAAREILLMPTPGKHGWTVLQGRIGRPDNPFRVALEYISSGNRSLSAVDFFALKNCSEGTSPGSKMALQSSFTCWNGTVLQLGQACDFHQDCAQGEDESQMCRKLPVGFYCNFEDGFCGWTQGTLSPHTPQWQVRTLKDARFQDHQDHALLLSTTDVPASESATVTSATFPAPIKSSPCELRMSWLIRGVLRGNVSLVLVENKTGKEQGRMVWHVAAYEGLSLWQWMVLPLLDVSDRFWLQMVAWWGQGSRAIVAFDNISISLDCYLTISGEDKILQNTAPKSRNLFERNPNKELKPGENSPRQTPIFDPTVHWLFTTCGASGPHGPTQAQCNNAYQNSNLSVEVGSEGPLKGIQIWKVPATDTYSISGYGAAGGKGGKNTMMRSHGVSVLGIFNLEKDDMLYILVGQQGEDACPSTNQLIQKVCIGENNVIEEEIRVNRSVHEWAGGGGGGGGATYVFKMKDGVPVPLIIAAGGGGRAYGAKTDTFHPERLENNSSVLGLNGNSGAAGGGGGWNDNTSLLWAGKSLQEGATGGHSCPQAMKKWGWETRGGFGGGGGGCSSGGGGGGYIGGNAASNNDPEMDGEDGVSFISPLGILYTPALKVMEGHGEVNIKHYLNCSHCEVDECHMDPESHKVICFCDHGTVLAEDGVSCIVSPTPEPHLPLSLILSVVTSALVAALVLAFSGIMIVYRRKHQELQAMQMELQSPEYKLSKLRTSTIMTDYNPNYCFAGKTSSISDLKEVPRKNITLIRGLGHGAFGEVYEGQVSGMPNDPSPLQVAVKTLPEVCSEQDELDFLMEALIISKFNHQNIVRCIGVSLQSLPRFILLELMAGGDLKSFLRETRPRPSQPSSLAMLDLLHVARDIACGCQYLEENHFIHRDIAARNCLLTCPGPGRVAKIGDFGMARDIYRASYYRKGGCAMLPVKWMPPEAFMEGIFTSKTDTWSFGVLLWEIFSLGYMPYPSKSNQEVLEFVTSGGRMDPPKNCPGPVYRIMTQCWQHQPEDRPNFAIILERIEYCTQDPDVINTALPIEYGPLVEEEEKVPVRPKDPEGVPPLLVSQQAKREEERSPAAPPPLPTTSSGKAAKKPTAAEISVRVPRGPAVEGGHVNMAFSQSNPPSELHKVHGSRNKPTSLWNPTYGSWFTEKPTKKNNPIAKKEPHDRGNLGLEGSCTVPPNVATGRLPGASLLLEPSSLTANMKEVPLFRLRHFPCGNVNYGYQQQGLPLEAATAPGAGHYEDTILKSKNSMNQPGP

Regarding `CC(=O)c1ccc(N2CCOCC2)cc1O`, the residual activity in experiment [1] was found to be 127%.

With `O=C1NC(=O)C(c2c[nH]c3ccccc23)=C1c1c[nH]c2ccccc12`, the residual activity in [1] is 81%.

As to `CC(C)[C@H](CO)Nc1nc(Nc2cccc(Cl)c2)c2ncn(C(C)C)c2n1`, the residual activity was 50% in experiment [2]; 11% in [3]; 57% in experiment [4]; 13% in experiment [5]; 135% in [1]; 116% in experiment [6]. The residual activity in [7] is 45%; in [8], 14%; in [9], 71%; in [10] it was 26%.

`O=C(O)c1ccc2c3c1cccc3c(=O)n1c3ccccc3nc21`: in experiment [1], the residual activity was found to be 111%.

Take `CC#CC(=O)Nc1cc2c(Nc3ccc(F)c(Cl)c3)ncnc2cn1`: the residual activity in [1] is 101%.

Take `CC[n+]1c(/C=C/N(C)c2ccccc2)n(-c2ccccc2)c2ccc(-c3nc4ccccc4s3)cc21`: the residual activity in experiment [1] is 80%.

On to `Nc1nc(Nc2ccc(S(N)(=O)=O)cc2)nn1C(=S)Nc1c(F)cccc1F`, for which, in experiment [1], the residual activity was 108%.

Regarding `COc1cc(OC)c(/C=C2\C(=O)Nc3ccccc32)c(OC)c1`, the residual activity was found to be 96% in experiment [2]; 93% in experiment [3]; 93% in experiment [5]; 92% in [1]; 71% in experiment [7]; 56% in experiment [8]. The residual activity in experiment [9] was 89%; in experiment [10], 75%.

On to `O=C1Nc2ccc3ncsc3c2/C1=C/c1c[nH]cn1`, for which the residual activity in [2] turned out to be 70%; in experiment [3], 34%; in experiment [4] it was 83%; in experiment [5], 36%; in experiment [1] it was 46%; in experiment [6] it was 2%. In addition, the residual activity in experiment [7] stood at 64%; in [8], 17%; in [9] it was 72%; in [10], 57%.

For the molecule `CCn1cnc2c(Nc3cccc(Cl)c3)nc(N[C@@H]3CCCC[C@@H]3N)nc21`, the residual activity in experiment [2] came to 38%; in experiment [3], 11%; in [4], 38%; in [5] it was 10%; in experiment [1], 113%; in [6], 69%. Also, the residual activity in experiment [7] was determined as 34%; in experiment [8], 4%; in experiment [9], 82%; in [10], 34%.

`Nc1n[nH]c2nnc(-c3c(-c4ccccc4)nn4ccccc34)cc12`: the residual activity in [1] is 104%.

`O=c1[nH]c2ccccc2n1C1CCN(Cc2ccc(-c3nc4cc5[nH]cnc5cc4nc3-c3ccccc3)cc2)CC1`: the residual activity was 84% in experiment [2]; 67% in experiment [3]; 121% in [4]; 68% in experiment [5]; 86% in [1]; 42% in experiment [6]. Also, the residual activity in experiment [7] amounted to 98%; in experiment [8], 77%; in [9], 90%; in [10], 63%.

For `O=C1C(Cl)=C(N2C(=O)CCC2=O)C(=O)c2ccccc21`, the residual activity in experiment [1] was 100%.

On to `CN(C)c1ccc(/C=C2\C(=O)Nc3ccccc32)cc1`, for which the residual activity in [1] came to 86%.

On to `C[C@@H](N)[C@H]1CC[C@H](C(=O)Nc2ccncc2)CC1`, for which the residual activity in [1] turned out to be 82%.

As for `CC(C)(C)c1cc(C=C(C#N)C#N)cc(Br)c1O`, the residual activity in experiment [4] amounted to 111%; in experiment [5], 96%; in experiment [1], 80%; in experiment [6], 44%; in [7], 106%; in experiment [8] it was 73%.

As for `O=C1c2ccccc2-[n+]2ccc3c([nH]c4ccccc43)c21`, the residual activity in [1] is 147%.

`COc1cc2ncnc(Nc3ccc(OCc4ccccc4)cc3)c2cc1OC`: the residual activity in [2] was 83%; in experiment [3], 79%; in experiment [4], 100%; in [5] it was 103%; in experiment [1], 107%; in experiment [6], 71%. The residual activity came to 22% in [7], 10% in experiment [8], 86% in experiment [9] and 76% in experiment [10].

Regarding `c1ccc(-c2n[nH]c3c2oc2ccccc23)cc1`, in experiment [1], the residual activity amounted to 130%.

On to `COc1ccc2c(c[n+](C)c3c4cc5c(cc4ccc23)OCO5)c1OC`, for which the residual activity stood at 87% in experiment [3]; 99% in experiment [4]; 61% in experiment [5]; 70% in experiment [1]; 61% in experiment [6]; 84% in experiment [7]. The residual activity in experiment [8] turned out to be 68%; in experiment [10], 65%.

Turning to `C[S+]([O-])c1ccc(-c2nc(-c3ccc(F)cc3)c(-c3ccncc3)[nH]2)cc1` (stereo unspecified), the residual activity was 105% in experiment [2]; 104% in experiment [3]; 110% in experiment [4]; 100% in experiment [5]; 113% in experiment [1]; 113% in experiment [6]. Moreover, the residual activity in experiment [7] was 93%; in experiment [8] it was 39%; in experiment [9], 122%; in experiment [10], 93%.

As for `N/C(=N\[N+](=O)[O-])N/N=C\c1ccc(-c2cccc([N+](=O)[O-])c2)o1`, the residual activity in [4] was 82%; in experiment [5], 70%; in experiment [7], 85%; in experiment [8], 71%; in experiment [9], 85%; in experiment [10], 69%.

On to `CCc1nc(-c2ccc(OC)cc2)[nH]c1-c1ccncc1`, for which the residual activity in [2] is 111%; in experiment [3] it was 105%; in experiment [1], 128%; in experiment [8] it was 69%.

Take `COc1ccc2c(c1)/C(=C/c1cnc[nH]1)C(=O)N2`: the residual activity in experiment [4] turned out to be 98%; in experiment [5], 53%; in experiment [6] it was 81%; in [8], 44%; in experiment [9], 63%; in experiment [10], 81%.

As for `O=[N+]([O-])/C=C/c1ccc2c(c1)OCO2`, the residual activity amounted to 103% in experiment [2]; 92% in experiment [3]; 102% in [5]; 107% in [1]; 87% in [6]; 83% in experiment [7]. Further, the residual activity in experiment [8] amounted to 69%; in experiment [9] it was 84%; in experiment [10] it was 101%.

For the molecule `COc1cc2ncnc(Nc3ccc(O)c(Br)c3)c2cc1OC`, the residual activity in [1] is 73%.

For `CC(C)n1cnc2/c(=N/c3cccc(Cl)c3)nc(NCCO)[nH]c21`, in experiment [1], the residual activity stood at 113%.

As for `COC(=O)[C@@]1(O)C[C@H]2O[C@]1(C)n1c3ccccc3c3c4c(c5c6ccccc6n2c5c31)C(=O)NC4`, the residual activity was 6% in experiment [2]; 1% in [3]; 0% in [4]; -1% in experiment [5]; 14% in experiment [1]; 4% in [6]. In addition, the residual activity in [7] was 0%; in [8], 0%; in experiment [9], 10%; in experiment [10], 1%.

On to `O=C1NC(=O)c2c1c1c3ccccc3n3c1c1c2c2ccccc2n1C1CCC3O1`, for which the residual activity came out at 19% in experiment [4]; 15% in [5]; 8% in [7]; 13% in experiment [8]; 81% in [9]; 79% in experiment [10].

For `Cc1ccc(S(=O)(=O)/C=C/C#N)cc1`, in experiment [1], the residual activity stood at 82%.

In the case of `CN([C@@H](Cc1ccc(OS(=O)(=O)c2cccc3cnccc23)cc1)C(=O)N1CCN(c2ccccc2)CC1)S(=O)(=O)c1cccc2cnccc12`, the residual activity in experiment [1] came out at 79%.

Consider `Nc1cccc(-c2cc3c(Oc4cccc(O)c4)ncnc3[nH]2)c1`, for which, in experiment [1], the residual activity was determined as 123%.

With `O=C1c2ccccc2-c2nc3nnnn3nc21`, the residual activity was determined as 80% in experiment [2]; 74% in experiment [3]; 112% in experiment [4]; 112% in [5]; 109% in [7]; 80% in experiment [8].

For the molecule `c1cc(-c2cnn3cc(-c4ccc(OCCN5CCCCC5)cc4)cnc23)ccn1`, the residual activity worked out at 87% in experiment [2]; 69% in experiment [3]; 106% in experiment [1]; 57% in [6]; 63% in experiment [7]; 18% in experiment [8]. For the same molecule, the residual activity stood at 76% in experiment [9] and 61% in [10].

As for `CCN(CC)CCNC(=O)c1c(C)[nH]c(/C=C2\C(=O)Nc3ccc(Cl)cc32)c1C`, the residual activity in experiment [1] worked out at 70%.

Take `CC(=O)O/N=C1\C(=C2\C(=O)Nc3cc(Br)ccc32)Nc2ccccc21`: the residual activity in experiment [1] was 93%.

`N#Cc1cnc2cnc(NCc3cccnc3)cc2c1Nc1ccc(F)c(Cl)c1`: in [1], the residual activity amounted to 80%.

For the molecule `Cn1cc(/C=C2\C(=O)Nc3ccc(S(N)(=O)=O)cc32)c2ccccc21`, in [1], the residual activity was found to be 97%.

Turning to `CSc1nc(-c2ccc(F)cc2)c(-c2ccnc(NC(C)c3ccccc3)c2)[nH]1` (stereo unspecified), the residual activity in experiment [1] was 95%.

As to `CN[C@@H]1C[C@H]2O[C@@](C)([C@@H]1OC)n1c3ccccc3c3c4c(c5c6ccccc6n2c5c31)C(=O)NC4`, the residual activity in [9] is 0%; in experiment [10] it was 1%.
